Growth data for 40 compounds are collected here from PubChem BioAssay (NCI).

Where “and” joins values, the source holds several entries; their conditions need not be identical. Identical values can stand only once. The panel holds about 83,000 compounds, 20% with a hit somewhere; the sample as a whole holds those more often.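 A percent growth of 40 corresponds to 60% growth inhibition; 0 means no net growth; -100 means all cells died. Active threshold: below 10.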 Calls of active or inactive are those of the source.

The assay relates to MCF7 breast. Description: NCI-60 one-dose screen, 48 h (100 = growth as untreated, 0 = no growth, -100 = all killed). Conditions: 10 µM unless noted. On the procedure: Growth inhibition of the MCF7 human tumor cell line is measured as a screen for anti-cancer activity. Cells are grown in 96 well plates and exposed to the test compound for 48 hours. Compounds are tested at a single concentration, which is 10^-5 M for most compounds. The reported endpoint is percent growth (GI% or GIPRCNT), where numbers from 0 - 100% represent growth inhibition, and numbers from -100% - 0 represent cell death. For example, a value of 40 represents 60% growth inhibition. A value of 0 means no net growth occurred over the course of the experiment. A value of -40 indicates 40% of cells at the beginning of the experiment died by the end of the experiment. A value of -100 means all cells are dead at the end of the experiment.
NCI-60 Human Tumor Cell Lines Screen was performed using the standard one-dose NCI protocol, which is described in more detail at https://dtp.cancer.gov/discovery_development/nci-60/default.htm.
Compounds with GIPRCNT values below 10 were considered active. Activity score was based on GIPRCNT using the following formula: […]
Score is 0 for GIPRCNT values of 100 or above, 50 for GIPRCNT values of 0, and 100 for GIPRCNT values of -100.
For the compound `CCCCCCCCCCCC[n+]1ccc(CCCCCCCCC)cc1`, the growth was -5.44% (active). For the compound `Cc1cccc2c(N)c3ccccc3nc12`, the growth was 5.35% (active). As to `CCOC(=O)c1[nH]c(C#N)c(C(=O)OCC)c1C`, the growth is 103% (inactive). With `COc1cc(OC)c(/C=C/c2c3ccccc3cc[n+]2C)c(OC)c1`, the growth was 12.9% (inactive). `CN(C)CC(C)(CN(C)C)C(=O)/C=C/c1c(Cl)cccc1Cl`: the growth is -60.9% (active).

On to `S=C(SSC(=S)N1CCOCC1)N1CCOCC1`, for which the growth was 66.5% (inactive).

Take `COC(=O)Nc1nc2ccc(C3(c4ccc(F)cc4)OCCO3)cc2[nH]1`: the growth is 15.7% (inactive). Turning to `Cc1ccc(NC(=S)C#N)cc1Cl`, the growth is -25.7% [100 µM] (active) and -100% [100 µM] (active).

For `O=C1C=CC(=O)N1c1cccc2c1CCCC2`, the growth is 88.3% (inactive).

For the compound `NNc1ccc(Cl)cc1Cl`, the growth is 74.8% (inactive). As for `CCN(CC)CCNC(Cc1ccccc1)c1ccc(OCc2ccccc2)cc1` (stereo not given), the figure is 78.2% (inactive). As for `Cc1cc(C)c([I+]c2c(C)cc(C)cc2C)c(C)c1`, the figure is -53.7% (active); as for `CCCCCCCCCCCC[n+]1ccc2ccccc2c1`, -10.3% (active). Regarding `O=C(/C=C/c1ccccc1)CCC1C(=O)c2ccccc2C1=O`, the growth is 48% [100 µM] (inactive) and 57.5% [100 µM] (inactive). In the case of `COc1ccc(C(OCC2OC(n3ccc(NC(=O)c4ccccc4)nc3=O)C(O)C2O)(c2ccccc2)c2ccccc2)cc1` (stereo not given), the growth was 13.3% (inactive).

As for `COc1ccc2nc3cc([N+](=O)[O-])ccc3c(NNc3ccccc3)c2c1`, the growth was 72.9% (inactive).

For the compound `CCCCCCCCCCCCN1C(C)=CS/C1=C\C=C\c1scc(C)[n+]1CCCCCCCCCCCC`, the growth was 7.9% (active).

`O=C(Cc1ccccc1)C(F)(F)F`: the growth is 103% (inactive).

Turning to `Nc1cccc2cccc([N+](=O)[O-])c12`, the growth was 86.6% (inactive). With `COc1ccc2c(c1)C(OC)C1c3c(cc4c(c3-2)OCO4)CCN1C` (stereo not given), the growth was -76.9% [100 µM] (active) and -70% [100 µM] (active). As for `O=C(Cc1nc2cc(Cl)c(Cl)cc2nc1CC(=O)c1ccccc1)c1ccccc1`, the figure is 9.51% (active); as for `N#CC1c2ccccc2C=CN1C(=O)CCCl` (stereo not given), 24.8% (inactive); as for `Cc1nc(Sc2nc3ccc([N+](=O)[O-])cc3s2)sc1C`, 1.58% (active). As to `OC(c1cc2ccc(C(F)(F)F)cc2c2cc(C(F)(F)F)ccc12)C1CCCCN1` (stereo not given), the growth is -90.8% (active). With `CN1CCC(CN2c3ccccc3Sc3ccccc32)C1` (stereo not given) the figure was 97.7% (inactive). For the compound `CC(O)C(O)C(O)C(O)C(O)C(=O)NNc1ccccc1` (stereo not given), the growth is 88.1% (inactive). For `COC(=O)C(=[N+]=[N-])C(=O)c1ccc([N+](=O)[O-])o1`, the growth is 65.1% (inactive). With `OC(c1cc(C23CC4CC(CC(C4)C2)C3)nc2c(Cl)cc(Cl)cc12)C1CCCCN1` (stereo not given), the growth is -80.7% (active). For the compound `CCCCCCCCCCCC[n+]1ccccc1` (tested in a mixture with another compound), the growth was 2.79% (active).

`Fc1ccc(NCCS)cc1`: the growth was 90% (inactive).

Consider `O=C1C=CC(=O)N1c1cc(Cl)c(Cl)cc1Cl`, for which the growth was 87.8% (inactive). Turning to `O=C(c1ccccc1)c1cc2ccccc2oc1=O`, the growth was 108% (inactive). With `COC1=CC(=O)c2c(O)c3c(c(O)c2C1=O)CC(C)(O)OC3` (stereo not given) the figure was -27.1% (active); with `COc1ccc2c(c1OC)OCC(CN(C)C)C2=O` (stereo not given), 75% (inactive); with `CCN(CC)CC(O)c1cc(-c2ccc(Cl)cc2)nc2cc(Cl)ccc12` (stereo not given), -28.4% (active). As for `CCC1C[N+]2=C(c3cc(OC)c(OC)cc3CC2)c2c1cc1n2CCc2cc(OC)c(OC)cc2-1` (stereo not given), the growth was 9.71% (active). As for `CCC(C)(O)Cc1ccc(Cl)cc1` (stereo not given), the figure is 92.8% (inactive); as for `C=C1C(=O)C2=CC1CCC(=O)C1(C)CCC(OC(C)=O)C(C)(C)C1CC2O` (stereo not given), -80.9% [100 µM] (active) and -63.1% [100 µM] (active). `CN(C)CCSC1=Nc2ccc(Cl)cc2C(c2ccccc2Cl)N(C)C1` (stereo not given): the growth is 27.8% (inactive). Consider `CC1(C=O)CCC23COC4(CCC5C6(C)CCC(OC7OCC(OC8OC(CO)C(O)C(OC9OC(CO)C(O)C(O)C9O)C8OC8OCC(O)C(O)C8O)C(O)C7OC7OC(CO)C(O)C(O)C7O)C(C)(C)C6CCC5(C)C4(C)CC2O)C3C1` (stereo not given), for which the growth was -68.6% [100 µM] (active) and -39.6% [100 µM] (active).
